This is an account of results in PubChem BioAssay (EPA / NIEHS).

What all share (details): mRNA level, 48 h; actives raise or lower the signal
Read-out in one assay: BCL2L11 (gene 10018)
Nature of the assay: LTEA_HepaRG_BCL2L11: Life Technologies and Expression Analysis (LTEA) Assay for Bcl-2 (BCL2L11) gene using HepaRG (AID 2283473). An outline of the steps: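 Human hepatic HepaRG cultures are treated 48 h with test chemicals (maximum 100 uM, 0.5% DMSO vehicle). Expression of BCL2L11 is measured by qRT-PCR against ACTB, GAPDH and POLR2A, with activity in either direction scored relative to vehicle.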

Read-out in assay [1]: Apolipoprotein A-V (APOA5) gene, APOA5 (gene 116519)
Nature of the assay: LTEA_HepaRG_APOA5: Life Technologies and Expression Analysis (LTEA) Assay for Apolipoprotein A-V (APOA5) gene using HepaRG (AID 2283474). An outline of the steps:
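Concentration-response of APOA5 expression in HepaRG: eight half-log doses to 100 uM, 48 h, qRT-PCR normalized to ACTB/GAPDH/POLR2A, bidirectional fitting with 0.5% DMSO as baseline.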

Read-out in assay [2]: Apoptosis regulator Bcl-2 (Homo sapiens) (UniProt P10415)
Nature of the assay: LTEA_HepaRG_BCL2: Life Technologies and Expression Analysis (LTEA) Assay for Bcl-2 gene using HepaRG (AID 2283475). A digest of the protocol: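 Differentiated HepaRG cells in serum-free induction medium were exposed for 48 h to eight half-log concentrations up to 100 uM in 0.5% DMSO, in duplicate. BCL2 mRNA was quantified by TaqMan qRT-PCR normalised to ACTB, GAPDH and POLR2A, with bidirectional fitting versus DMSO.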

Read-out in assay [3]: Bcl-2 (BID) gene, BID (gene 637)
In words: LTEA_HepaRG_BID: Life Technologies and Expression Analysis (LTEA) Assay for Bcl-2 (BID) gene using HepaRG (AID 2283476). An outline of the steps: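 Differentiated HepaRG cells in serum-free induction medium were exposed in duplicate for 48 h to eight half-log concentrations up to 100 uM in 0.5% DMSO. BID mRNA was quantified by qRT-PCR, normalized to ACTB, GAPDH and POLR2A.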

Read-out in a further assay: Caspase-3 (Homo sapiens) (UniProt P42574)
Nature of the assay: LTEA_HepaRG_CASP3: Life Technologies and Expression Analysis (LTEA) Assay for cysteine-aspartic acid protease (CASP3) using HepaRG (AID 2283477). A digest of the protocol:
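Transcript-level assay: CASP3 mRNA in human HepaRG after 48 h treatment, eight half-log concentrations from 100 uM in 0.5% DMSO, quantified by qRT-PCR.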

Read-out in assay [4]: Cytochrome P450 (CYP24A1), CYP24A1 (gene 1591)
Nature of the assay: LTEA_HepaRG_CYP24A1: Life Technologies and Expression Analysis (LTEA) Assay for Cytochrome P450 (CYP24A1) using HepaRG (AID 2283478). A digest of the protocol: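 Gene expression of CYP24A1 by TaqMan qRT-PCR in HepaRG after 48 h treatment, highest concentration 100 uM; activity fitted in both directions relative to DMSO vehicle.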

Read-out in assay [5]: Cytochrome P450 (CYP1A2), CYP1A2 (gene 1544)
In words: LTEA_HepaRG_CYP1A2: Life Technologies and Expression Analysis (LTEA) Assay for Cytochrome P450 (CYP1A2) using HepaRG (AID 2283479). An outline of the steps: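 In duplicate wells, HepaRG cultures maintained in 0.5% DMSO were treated 48 h across an 8-point, half-log series topping at 100 uM; phenobarbital (1 mM) served as induction control. Expression was read by qRT-PCR.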

Read-out in assay [6]: cysteine-aspartic acid protease (CASP8), CASP8 (gene 841)
Nature of the assay: LTEA_HepaRG_CASP8: Life Technologies and Expression Analysis (LTEA) Assay for cysteine-aspartic acid protease (CASP8) using HepaRG (AID 2283480). A digest of the protocol:
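HepaRG, 48 h exposure, duplicate wells; 8 conc, half-log from 100 uM, 0.5% DMSO. Serum-free induction medium. CASP8 mRNA by TaqMan qRT-PCR, norm. ACTB/GAPDH/POLR2A; gain/loss fitted vs DMSO.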

Read-out in assay [7]: Cytochrome P450 (CYP2B6), CYP2B6 (gene 1555)
In words: LTEA_HepaRG_CYP2B6: Life Technologies and Expression Analysis (LTEA) Assay for Cytochrome P450 (CYP2B6) using HepaRG (AID 2283481). A digest of the protocol: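 Human HepaRG, 48 h dosing, 0.5% DMSO vehicle, top dose 100 uM. CYP2B6 transcript by qRT-PCR, housekeeping-normalized, bidirectional curve fit.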

Read-out in assay [8]: Cytochrome P450 2C19 (Homo sapiens) (UniProt P33261)
Nature of the assay: LTEA_HepaRG_CYP2C19: Life Technologies and Expression Analysis (LTEA) Assay for CYP2C19 using HepaRG (AID 2283482). A digest of the protocol: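 Endpoint: CYP2C19 mRNA change, bidirectional fit vs 0.5% DMSO. Cells: HepaRG, 48 h exposure, eight-point series topping at 100 uM. Quantitation: qRT-PCR normalized to ACTB, GAPDH, POLR2A.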

Read-out in the next assay: CYP2C8 (gene 1558)
In words: LTEA_HepaRG_CYP2C8: Life Technologies and Expression Analysis (LTEA) Assay for CYP2C8 using HepaRG (AID 2283483). A digest of the protocol:
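CYP2C8 mRNA induction or loss, by qRT-PCR normalized to ACTB/GAPDH/POLR2A, is read in HepaRG cells after 48 h treatment. Concentrations run from 100 uM down in half-log dilutions, with 0.5% DMSO as vehicle and baseline.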

Read-out in another assay: CYP2C9 (gene 1559)
In words: LTEA_HepaRG_CYP2C9: Life Technologies and Expression Analysis (LTEA) Assay for CYP2C9 using HepaRG (AID 2283484). A digest of the protocol:
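Cells plated 48 h, switched to serum-free induction medium, then treated in duplicate for 48 h at eight concentrations (max 100 uM, 0.5% DMSO). RNA then analysed by qRT-PCR for CYP2C9; curves fitted in both directions relative to DMSO.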

Read-out in a further assay: CYP2E1 (gene 1571)
Nature of the assay: LTEA_HepaRG_CYP2E1: Life Technologies and Expression Analysis (LTEA) Assay for CYP2E1 using HepaRG (AID 2283485). An outline of the steps:
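HepaRG cells in serum-free induction medium exposed 48 h to test chemicals, 8 half-log concentrations up to 100 uM in 0.5% DMSO, duplicate. CYP2E1 mRNA by qRT-PCR, normalized to ACTB, GAPDH, POLR2A; bidirectional fit versus DMSO.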

Read-out in the next assay: CYP4A11 (gene 1579)
In words: LTEA_HepaRG_CYP4A11: Life Technologies and Expression Analysis (LTEA) Assay for CYP4A11 using HepaRG (AID 2283486). A digest of the protocol:
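Human hepatic HepaRG cultures receive duplicate 48 h exposures across a concentration-response series topping at 100 uM. Expression changes in CYP4A11 are measured by qRT-PCR relative to DMSO controls.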

Read-out in assay [9]: Cytochrome P450 3A4 (Homo sapiens) (UniProt P08684)
In words: LTEA_HepaRG_CYP3A4: Life Technologies and Expression Analysis (LTEA) Assay for CYP3A4 using HepaRG (AID 2283487). An outline of the steps: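 Differentiated HepaRG cells, plated 48 h, then dosed 48 h in serum-free induction medium with 0.5% DMSO, 8 half-log concentrations up to 100 uM, duplicate. CYP3A4 mRNA by qRT-PCR, normalized to ACTB/GAPDH/POLR2A; bidirectional fit versus DMSO.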

Read-out in assay [10]: DNA damage-inducible transcript 3 (DDIT3), DDIT3 (gene 1649)
In words: LTEA_HepaRG_DDIT3: Life Technologies and Expression Analysis (LTEA) Assay for DNA damage-inducible transcript 3 (DDIT3) using HepaRG (AID 2283488). An outline of the steps: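 Differentiated human HepaRG cells in serum-free induction medium were exposed in duplicate for 48 h to 8 concentrations (top 100 uM, half-log steps, 0.5% DMSO). DDIT3 mRNA measured by TaqMan qRT-PCR, normalized to ACTB/GAPDH/POLR2A; bidirectional fit versus DMSO.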

Read-out in assay [11]: Pro-epidermal growth factor (Homo sapiens) (UniProt P01133)
In words: LTEA_HepaRG_EGF: Life Technologies and Expression Analysis (LTEA) Assay for Epidermal growth factor (EGF) using HepaRG (AID 2283489). An outline of the steps: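 Concentration-response mRNA assay: HepaRG cells dosed 48 h (max 100 uM, 0.5% DMSO), EGF measured by qRT-PCR and normalized to ACTB/GAPDH/POLR2A.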

Read-out in assay [12]: Early growth response protein 1 (EGR1) transcription factor, EGR1 (gene 1958)
In words: LTEA_HepaRG_EGR1: Life Technologies and Expression Analysis (LTEA) Assay for Early growth response protein 1 (EGR1) transcription factor using HepaRG (AID 2283490). A digest of the protocol: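 Read-out is EGR1 mRNA level by qRT-PCR, normalized to three housekeeping genes and analysed for gain or loss of signal against 0.5% DMSO. Source cells: human HepaRG, treated 48 h at up to 100 uM in half-log dilutions.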

Read-out in assay [13]: Ezrin (EZR), EZR (gene 7430)
In words: LTEA_HepaRG_EZR: Life Technologies and Expression Analysis (LTEA) Assay for Ezrin (EZR) using HepaRG (AID 2283491). An outline of the steps: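 EZR transcript levels came from Fluidigm qRT-PCR and were normalized to three housekeeping genes after 48 h chemical exposure of HepaRG cells. Dosing used an 8-point half-log series with a 100 uM top concentration in 0.5% DMSO, tested in duplicate; both directions were fitted versus vehicle.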

Read-out in assay [14]: Cytochrome P450 3A7 (Homo sapiens) (UniProt P24462)
In words: LTEA_HepaRG_CYP3A7: Life Technologies and Expression Analysis (LTEA) Assay for CYP3A7 using HepaRG (AID 2283492). An outline of the steps:
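qRT-PCR of CYP3A7 in HepaRG lysates after 48 h treatment; concentration-response (8 points, max 100 uM) analysed bidirectionally relative to 0.5% DMSO controls.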

The source made the active and inactive calls. How the source made its calls: active means hit-call score of the fitted dose curve at least 0.9, where 1 is the maximum; inactive means score below 0.9.

Apoptosis regulator Bcl-2 (Homo sapiens), sequence (P10415 whole entry, looked up): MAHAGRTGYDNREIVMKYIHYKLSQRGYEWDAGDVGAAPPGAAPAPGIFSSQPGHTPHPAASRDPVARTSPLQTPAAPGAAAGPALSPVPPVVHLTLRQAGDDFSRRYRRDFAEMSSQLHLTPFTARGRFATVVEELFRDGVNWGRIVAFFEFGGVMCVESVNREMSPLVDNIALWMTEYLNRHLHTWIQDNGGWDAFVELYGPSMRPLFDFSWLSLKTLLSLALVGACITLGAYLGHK
Caspase-3 (Homo sapiens), sequence (P42574 whole entry, looked up): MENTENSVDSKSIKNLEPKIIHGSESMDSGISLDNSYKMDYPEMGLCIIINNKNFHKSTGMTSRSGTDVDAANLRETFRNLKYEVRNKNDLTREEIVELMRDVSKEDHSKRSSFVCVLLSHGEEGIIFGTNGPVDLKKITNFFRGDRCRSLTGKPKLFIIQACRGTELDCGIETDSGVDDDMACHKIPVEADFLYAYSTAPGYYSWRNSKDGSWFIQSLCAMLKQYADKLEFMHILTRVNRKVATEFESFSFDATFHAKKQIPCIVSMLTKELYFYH
Cytochrome P450 2C19 (Homo sapiens), sequence (P33261 whole entry, looked up): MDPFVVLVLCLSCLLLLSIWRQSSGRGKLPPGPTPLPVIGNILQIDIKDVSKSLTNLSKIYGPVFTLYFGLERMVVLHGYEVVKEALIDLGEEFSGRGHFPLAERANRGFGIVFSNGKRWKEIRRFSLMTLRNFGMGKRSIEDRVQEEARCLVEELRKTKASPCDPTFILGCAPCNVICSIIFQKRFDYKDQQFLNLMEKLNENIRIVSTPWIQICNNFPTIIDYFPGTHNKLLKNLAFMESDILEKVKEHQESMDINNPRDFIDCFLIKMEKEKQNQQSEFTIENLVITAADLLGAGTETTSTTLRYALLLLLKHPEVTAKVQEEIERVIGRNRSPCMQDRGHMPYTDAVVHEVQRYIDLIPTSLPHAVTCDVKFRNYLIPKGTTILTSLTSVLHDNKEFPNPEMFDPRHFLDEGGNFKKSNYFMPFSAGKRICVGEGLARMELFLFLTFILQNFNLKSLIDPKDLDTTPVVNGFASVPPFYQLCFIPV
Cytochrome P450 3A7 (Homo sapiens), sequence (P24462 whole entry, looked up): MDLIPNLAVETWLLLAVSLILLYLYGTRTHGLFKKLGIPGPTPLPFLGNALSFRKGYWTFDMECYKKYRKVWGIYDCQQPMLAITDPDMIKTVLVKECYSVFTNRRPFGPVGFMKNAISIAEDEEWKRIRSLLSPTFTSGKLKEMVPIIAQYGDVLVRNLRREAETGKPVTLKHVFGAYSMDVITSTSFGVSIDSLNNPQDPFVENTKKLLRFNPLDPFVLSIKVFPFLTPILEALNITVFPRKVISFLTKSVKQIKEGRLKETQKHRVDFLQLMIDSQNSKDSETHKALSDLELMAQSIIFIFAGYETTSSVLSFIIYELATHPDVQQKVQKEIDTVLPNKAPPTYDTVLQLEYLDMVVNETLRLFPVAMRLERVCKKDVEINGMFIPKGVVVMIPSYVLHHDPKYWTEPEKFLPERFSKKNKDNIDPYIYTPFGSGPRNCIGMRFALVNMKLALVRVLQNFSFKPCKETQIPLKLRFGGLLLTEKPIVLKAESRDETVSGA
Cytochrome P450 3A4 (Homo sapiens), sequence (P08684 whole entry, looked up): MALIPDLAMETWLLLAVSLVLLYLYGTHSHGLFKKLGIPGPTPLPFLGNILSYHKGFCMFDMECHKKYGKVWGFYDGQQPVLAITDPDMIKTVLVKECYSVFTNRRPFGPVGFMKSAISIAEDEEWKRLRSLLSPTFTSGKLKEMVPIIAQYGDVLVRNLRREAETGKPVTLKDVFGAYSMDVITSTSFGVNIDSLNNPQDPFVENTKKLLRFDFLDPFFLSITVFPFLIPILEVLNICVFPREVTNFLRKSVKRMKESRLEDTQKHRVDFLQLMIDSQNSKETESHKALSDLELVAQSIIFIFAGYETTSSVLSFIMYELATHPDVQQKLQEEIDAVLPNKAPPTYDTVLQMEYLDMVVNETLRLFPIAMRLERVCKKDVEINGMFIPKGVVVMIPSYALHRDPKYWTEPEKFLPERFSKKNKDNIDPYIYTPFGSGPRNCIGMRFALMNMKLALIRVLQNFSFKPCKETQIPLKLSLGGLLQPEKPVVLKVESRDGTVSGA

Usually AC50 stands for the midpoint of the concentration-response curve, whichever way the signal moves. Turning to `Cc1ccc(C)c(O)c1`, the call (with BCL2L11 (gene 10018); in [1]; in assay [2]; in assay [3]; in the assay with Caspase-3 (Homo sapiens); in [4]) was inactive. Further, the outcome (in assay [6]; in [8]; with CYP2C8 (gene 1558); with CYP2C9 (gene 1559); with CYP2E1 (gene 1571); with CYP4A11 (gene 1579)) was inactive. The compound was called inactive in assay [9], in assay [10], in assay [11], in assay [12], in assay [13] and in [14]. The concentration at half-maximal activity (AC50) in assay [5] and in assay [7] was 51.2 µM (active) throughout.

In the case of `O=C(O)c1cc(N=Nc2ccc(S(=O)(=O)Nc3ccccn3)cc2)ccc1O`, the compound was called inactive (with BCL2L11 (gene 10018); in assay [1]; in assay [2]; in assay [3]; in the assay with Caspase-3 (Homo sapiens); in assay [4]). Moreover, the compound was called inactive (in [6]; in [7]; in [8]; with CYP2C8 (gene 1558); with CYP2C9 (gene 1559); in the assay with CYP2E1 (gene 1571)). Besides, the compound was called inactive (in the assay with CYP4A11 (gene 1579); in assay [10]; in assay [11]; in assay [12]; in assay [13]; in assay [14]). The AC50 in [5] was 75.7 µM (active).

As for `O=P(OC(CCl)CCl)(OC(CCl)CCl)OC(CCl)CCl`, the concentration at half-maximal activity (AC50) was 83.8 µM (active) in the assay with BCL2L11 (gene 10018); 50 µM (active) in assay [1]; 88.3 µM (active) in [2]; 0.232 µM (active) in assay [3]; 80 µM (active) in [5]; 0.209 µM (active) in assay [6]. Moreover, the half-maximal activity concentration (AC50) in [8] was 84.9 µM (active); in the assay with CYP2C8 (gene 1558), 89.6 µM (active); with CYP2C9 (gene 1559), 76.3 µM (active); in the assay with CYP2E1 (gene 1571), 56 µM (active); with CYP4A11 (gene 1579), 67.8 µM (active); in assay [9] it was 88.5 µM (active). In addition, the AC50 is 79.1 µM (active) in assay [10]; 88.8 µM (active) in [11]; 91.6 µM (active) in assay [12]; 89.1 µM (active) in assay [13]; 9.92 µM (active) in [14]. The outcome (with Caspase-3 (Homo sapiens); in assay [4]) was inactive.

Turning to `Cc1[nH]cnc1C[C@H]1CCc2c(C)c3ccccc3n2C1=O`, the half-maximal activity concentration (AC50) in the assay with BCL2L11 (gene 10018) is 26.6 µM (active); in [1], 19.6 µM (active); in [2] it was 24.1 µM (active); in assay [5], 5.56 µM (active); in assay [6], 66.7 µM (active); in assay [7] it was 29 µM (active). Further, the AC50 in assay [8] was 30.6 µM (active); with CYP2C8 (gene 1558) it was 22.9 µM (active); with CYP2C9 (gene 1559), 28.7 µM (active); with CYP2E1 (gene 1571), 17.6 µM (active); with CYP4A11 (gene 1579) it was 13.2 µM (active); in [10], 27.4 µM (active). Further, the AC50 is 70.2 µM (active) in assay [12] and 11.8 µM (active) in assay [13]. The call (in assay [3]; in the assay with Caspase-3 (Homo sapiens); in assay [4]; in assay [11]) was inactive.

Consider `CC(C)(O)c1coc(S(=O)(=O)NC(=O)Nc2c3c(cc4c2CCC4)CCC3)c1`, for which the outcome (in the assay with BCL2L11 (gene 10018); in assay [1]; in [2]; in the assay with Caspase-3 (Homo sapiens); in assay [4]; in assay [6]) was inactive. The outcome (with CYP2C8 (gene 1558); with CYP2C9 (gene 1559); with CYP4A11 (gene 1579); in [10]; in assay [11]; in assay [12]) was inactive. Besides, the result in assay [13] was inactive. In addition, the AC50 is 50 µM (active) in assay [5], 2.62 µM (active) in [7], 36.8 µM (active) with CYP2E1 (gene 1571) and 10.5 µM (active) in [14].
